Results on 23 compounds are retold here after the supplement of paper PMC4709259.

Each structure is given as a SMILES string. Structures can show the parent of a compound that is named as a salt. ± gives the standard deviation.

Assay [1] deals with Jurkat. The assay can be described thus: mean cell size (FSC-A) relative to DMSO control (fraction of control); higher = larger cells. Particulars: 48 h. In a few lines: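 Jurkat cells seeded at 600 cells/µl were incubated 1 h, then exposed for 48h to the Enzo Screen-Well FDA Approved Drug Library v2.0 at 25µM in 0.9% (v/v) final DMSO. Drugs that cut counts below 20% of controls were diluted 10-fold and retested, down to 25nM. Cell count and mean cell size (forward scatter area) were read on an Accuri C6 flow cytometer, relative to solvent-only controls. Plates held 6-12 controls; values are means of 3 biological replicates.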

Assay [2] has as its system Jurkat. The assay can be described thus: cell count relative to DMSO control (fraction of control); higher = more cells (less growth inhibition). Particulars: 48 h.

Regarding `O=NN(CCCl)C(=O)NCCCl` [Carmustine] (concentration: 25 µM), in the assay with Jurkat [1], the mean cell size was 1.066 ± 0.0089. For the same compound, the cell count with Jurkat [2] came to 0.767 ± 0.014.
In the assay with Jurkat [1], `COc1ccccc1OCC(O)CN1CCN(CC(=O)Nc2c(C)cccc2C)CC1` (stereo unspecified) [Ranolazine·2HCl] (concentration: 25 µM) yielded a mean cell size of 0.987 ± 0.031. Besides, in the assay on Jurkat [2], the cell count is 0.979 ± 0.084.
The like results for `COc1ccccc1OCCNCC(O)COc1cccc2[nH]c3ccccc3c12` (stereo unspecified) [Carvedilol] (concentration: 25 µM) were, in that order, 1.01 ± 0.014 and 0.39 ± 0.034.
Taken in the same sequence, the figures for `COc1ccnc(C[S+]([O-])c2nc3cc(OC(F)F)ccc3[nH]2)c1OC` (stereo unspecified) [Pantoprazole] (concentration: 25 µM) were 0.9065 ± 0.0044 and 0.85 ± 0.034.
`C=CC(N)CCC(=O)O` (stereo unspecified) [Vigabatrin] (concentration: 25 µM) had a mean cell size with Jurkat [1] of 1.002 ± 0.0073. The cell count with Jurkat [2] worked out at 0.829 ± 0.075.
The like results for `CC1(C)O[C@@H]2C[C@H]3[C@@H]4C[C@H](F)C5=CC(=O)C=C[C@]5(C)[C@@]4(F)[C@@H](O)C[C@]3(C)[C@]2(C(=O)CO)O1` [Fluocinolone Acetonide] (concentration: 25 µM) were, in that order, 0.958 ± 0.037 and 0.55 ± 0.08.
The like results for `CCCNCC(O)COc1ccccc1C(=O)CCc1ccccc1` (stereo unspecified) [Propafenone·HCl] (concentration: 25 µM) were, in that order, 1.06 ± 0.02 and 0.605 ± 0.13.
The like results for `CC(C)C(=O)OCC(=O)[C@@]12O[C@H](C3CCCCC3)O[C@@H]1C[C@H]1[C@@H]3CCC4=CC(=O)C=C[C@]4(C)[C@H]3[C@@H](O)C[C@@]12C` [Ciclesonide] (concentration: 2.5 µM) were, in that order, 0.9714 ± 0.0087 and 0.838 ± 0.08.
In the assay with Jurkat [1], `Cc1cccn2c(=O)c(-c3nnn[nH]3)cnc12` [Pemirolast Potassium] (concentration: 25 µM) yielded a mean cell size of 0.938 ± 0.024. The cell count in the assay with Jurkat [2] turned out to be 0.756 ± 0.11.
For `CC(C)(C)NC(=O)[C@@H]1C[C@@H]2CCCC[C@@H]2CN1C[C@@H](O)[C@H](Cc1ccccc1)NC(=O)[C@H](CC(N)=O)NC(=O)c1ccc2ccccc2n1` [Saquinavir Mesylate] (concentration: 25 µM), the mean cell size with Jurkat [1] was 0.963 ± 0.0039. In the assay with Jurkat [2], this compound came in with a cell count of 0.648 ± 0.065.
`C#C[C@]1(O)CC[C@H]2[C@@H]3CCC4=CC(=O)CC[C@@H]4[C@H]3CC[C@@]21CC` [Levonorgestrel] (concentration: 25 µM): the mean cell size with Jurkat [1] turned out to be 0.941 ± 0.032. Further, the cell count in the assay with Jurkat [2] stood at 0.903 ± 0.046.
`COc1ccc2c3c1O[C@H]1C[C@@H](O)C=C[C@@]31CCN(C)C2` [Galantamine·HBr] (concentration: 25 µM): in the assay on Jurkat [1], the mean cell size is 0.976 ± 0.01. The same compound had a cell count in the assay on Jurkat [2] of 0.701 ± 0.14.
Taken in the same sequence, the figures for `O=C(c1ccc(OCCN2CCCCC2)cc1)c1c(-c2ccc(O)cc2)sc2cc(O)ccc12` [Raloxifene·HCl] (concentration: 25 µM) were 0.891 ± 0.016 and 0.675 ± 0.044.
`C=CC1=C(C(=O)O)N2C(=O)[C@@H](NC(=O)/C(=N\O)c3csc(N)n3)[C@H]2SC1` [Cefdinir] (concentration: 25 µM): in the assay with Jurkat [1], the mean cell size is 0.976 ± 0.059. This compound also yielded a cell count in the assay with Jurkat [2] of 0.765 ± 0.12.
In turn, `CN1CCN(C2=Nc3cc(Cl)ccc3Nc3ccccc32)CC1` [Clozapine] (concentration: 25 µM) had a mean cell size in the assay on Jurkat [1] of 0.966 ± 0.025. This compound returned a cell count in the assay with Jurkat [2] of 0.494 ± 0.17.
The like results for `C[C@H]1O[C@H](O[C@H]2[C@H](O)[C@@H](O)[C@@H](O[C@@H]([C@H](O)[C@@H](O)C=O)[C@H](O)CO)O[C@@H]2CO)[C@H](O)[C@@H](O)[C@@H]1N[C@H]1C=C(CO)[C@@H](O)[C@H](O)[C@H]1O` [Acarbose] (concentration: 25 µM) were, in that order, 1.04 ± 0.047 and 0.877 ± 0.15.
Compound `CC(C)(O/N=C(\C(=O)N[C@@H]1C(=O)N2C(C(=O)[O-])=C(C[n+]3ccccc3)CS[C@H]12)c1csc(N)n1)C(=O)O` [Ceftazidime] (concentration: 25 µM) gave a mean cell size in the assay on Jurkat [1] of 0.958 ± 0.011. The compound further had a cell count in the assay on Jurkat [2] of 0.884 ± 0.095.
In the case of `C[C@@H]1C/C=C/C=C/C=C/C=C/[C@H](O[C@@H]2O[C@H](C)[C@@H](O)[C@H](N)[C@@H]2O)C[C@@H]2O[C@](O)(C[C@@H](O)C[C@H]3O[C@@H]3/C=C/C(=O)O1)C[C@H](O)[C@H]2C(=O)O` [Natamycin] (concentration: 25 µM), in the assay with Jurkat [1], the mean cell size is 0.951 ± 0.015. Besides, the cell count with Jurkat [2] amounted to 1.01 ± 0.096.
As to `Cc1cccc(C)c1NC(=O)C1CCCCN1C` (stereo unspecified) [Mepivacaine·HCl] (concentration: 25 µM), the mean cell size in the assay with Jurkat [1] came to 0.91 ± 0.035. Also, in the assay with Jurkat [2], the cell count turned out to be 1.31 ± 0.14.
The like results for `CC(=O)OCC(=O)[C@@]1(O)CC[C@H]2[C@@H]3CCC4=CC(=O)CC[C@]4(C)[C@H]3C(=O)C[C@@]21C` [Cortisone Acetate] (concentration: 25 µM) were, in that order, 1.01 ± 0.028 and 0.823 ± 0.082.
Taken in the same sequence, the figures for `NCCC(O)(P(=O)(O)O)P(=O)(O)O` [Pamidronate Disodium  Pentahydrate (Pamidronic Acid)] (concentration: 25 µM) were 0.967 ± 0.034 and 0.822 ± 0.023.
The like results for `CCN1CC(CCN2CCOCC2)C(c2ccccc2)(c2ccccc2)C1=O` (stereo unspecified) [Doxapram·HCl] (concentration: 25 µM) were, in that order, 0.928 ± 0.013 and 1.01 ± 0.015.
In the case of `CC12CC3CC(C)(C1)CC(N)(C3)C2` [Memantine·HCl] (concentration: 25 µM), the mean cell size in the assay with Jurkat [1] was found to be 1 ± 0.061. Also, the cell count in the assay with Jurkat [2] is 0.797 ± 0.017.
